Compounds with a hit are over-represented: about 8.7% of the library has one in this group of screens.
Pf growth 48h – P. falciparum growth inhibition at 48 hours (one generation); 310,000 tested, 5.9% active; P. falciparum luciferase growth in erythrocytes, 48 h; Potency, µM (series often up to 28.7 µM), for inactives: at the top dose activity change, negative = inhibition, actives largely listed as inhibitors
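Firefly luciferase activity from engineered P. falciparum reports growth; inhibitors lower the luminescent signal. Cultures contained 2% hematocrit erythrocytes at 0.1% final parasitemia.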
Pf growth 96h – P. falciparum growth inhibition at 96 hour, primary screen for plastid delayed-death inhibitors. 320,000 tested, 6.9% active. Potency, µM (highest dose often 28.7 µM), for the others: at the top dose activity change, negative = inhibition, usual class: inhibitors. P. falciparum luciferase reporter growth, 96 h
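Infected RBCs, 2% Hct / 0.05% parasitemia final; luciferase-reporter P. falciparum; cpd 96 h, 37 C, 5% CO2; luciferase detection reagent; luminescence.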
VACV Venus inh – vaccinia inhibition (Venus reporter) | Vaccinia virus Venus reporter expression, fluorescence | Potency, µM (titrated, usually from 36.5 µM), without a hit: at the highest dose activity change, negative = inhibition, actives largely listed as inhibitors | 330,000 tested, 0.46% active | AID 720580; calls by dose curve; tested in A549 cells; further: nearly all actives have a fitted effect of over 30% in size
Vaccinia mCherry – vaccinia inhibition (mCherry reporter). Vaccinia virus mCherry reporter infection, fluorescence. Potency, µM (doses to about 36.5 µM), without a hit: at the top dose activity change, negative = inhibition, usual class: inhibitors. AID 720579. 310,000 tested, 0.63% active; calls by dose curve; tested in A549 cells; further: nearly all actives have a fitted effect of over 35% in size
AMA1-RON2 inh – disrupts binding of P. falciparum AMA1 to RON2; AlphaScreen AMA1-biotinylated RON2 peptide binding; Potency, µM (titrated, usually from 58.2 µM), for inactives: at the highest dose activity change, negative = inhibition, actives largely listed as inhibitors; 360,000 tested, 0.2% active;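 further: 0% = vehicle wells and -100% = peptide control; nearly all actives have a fitted effect of over 45% in size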
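AMA1 (3D7) with his tag at 25 nM final met compounds first, then biotinylated RON2 peptide at 25 nM; detection used donor plus acceptor beads, 10 µg/mL apiece, read by AlphaScreen after 30 min at room temperature.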
* = called active by the depositor; i = inactive; u = inconclusive; x = no result given; [ ] = remark or other dose. Unless noted, the call rests on the fitted dose curve; in most records, active means well fitted curve in the direction sought with a large enough effect; inconclusive means small, poorly fitted or top-dose-only effect, or another doubt; inactive means no such curve, though single readings can be large; an effect the other way counts as inactive or inconclusive. Unless noted, on the % scale 0 is the no-effect control and ±100 the full control effect; potency means the concentration at half of the fitted maximal effect.

SMILES | Pf growth 48h | Pf growth 96h | VACV Venus inh | Vaccinia mCherry | AMA1-RON2 inh
COc1ccc(N(C(=O)Cn2nnc3ccccc32)C2(C(=O)NC3CCCC3)CCCCC2)cc1 | 13µM* | 13µM* | -5% | -20% | -1%
CCC1(c2ccccc2)NC(=O)N(CC(=O)N2CCc3ccccc32)C1=O (stereo not given) | x | x | -23% | u | -1%[11.6 µM]
Cc1cccc(N2CCN(C(=O)c3cccc(-n4c(C)nc5cccnc54)c3)CC2)c1C | x | x | -29% | i | x
Cc1c(C(=O)NCc2ccc(OC(C)C)cc2)sc2ncnc(N(C)C3CCCCC3)c12 | x | x | -2% | -7% | x
CCC(C)Sc1cccc(-c2nc3ccc(Cl)cn3c2NCc2ccccc2)c1 (stereo not given) | 9.3µM* | 10µM* | u | u | 49%
COc1ccc(OCC(O)Cn2c(=N)n(CCN3CCOCC3)c3ccccc32)cc1 (stereo not given) | u | x | -11% | -22% | -20%
Cc1ccc(NC(=O)c2cnc(SCC(=O)N3CCOCC3)n(C)c2=O)cc1 | x | x | -5% | -12% | x
CC1(C)C(=O)OC(c2cc(Br)ccc2O)C(C)(C)C1=O (stereo not given) | 12µM* | 31% | u | -16% | -10%
COc1cc(/C=C/C(=O)N2CCC=CC2=O)cc(OC)c1OC | 9.3µM* | u | u | -19% | -13%
O=C(CCOc1ccccc1)NO | x | x | -4% | -9% | x
COc1ccc(CCNC(=O)CSc2nc(O)c(CC(C)C)c(=O)[nH]2)cc1OC | -20% | 5% | -18% | x | 0%
O=C(NCc1ccco1)C12CC3CC(CC(C3)C1)C2 | u | 33% | -10% | x | 3%
Cc1ccc(-c2nnc(SCc3nc4ccccc4[nH]3)n2Cc2ccco2)cc1 | u | u | x | x | 10%
Brc1ccc2c(c1)CN1CCCC1=N2 | 10µM* | u | -24% | -27% | -1%
CC(=O)c1ccccc1NC(=O)COC(=O)/C(=C/c1ccccc1)n1nnnc1C | 5.9µM* | 2.1µM* | -18% | -24% | -16%
Cc1ccc(C(=O)Nc2ccccc2C(=O)NCc2ccco2)cc1S(=O)(=O)N1CCCCC1 | 6.6µM* | 47% | -26% | -12% | -22%
O=C(NCc1cccnc1)c1ccc([N+](=O)[O-])o1 | 4.1µM* | u | x | x | -4%
CCC(C)Sc1cccc(-c2nc3ccccn3c2NCc2ccccc2)c1 (stereo not given) | x | x | -6% | u | 16%
O=C(COc1ccccc1F)Nc1ccc2nc(SCC(=O)N3CCc4ccccc43)sc2c1 | x | x | -14% | -19% | x
COc1ccccc1OCCCCN1CCN(C(c2ccccc2)c2ccccc2)CC1 | u | 12µM* | u | u | u
COc1ccc(S(=O)(=O)N2CCc3ccccc32)cc1C(=O)OCC(=O)c1c(N)n(C)c(=O)n(C)c1=O | 4.1µM* | -15% | 1% | 4% | 10%
CCCn1c(SCC(=O)N2c3ccccc3CC2C)nnc1-c1ccco1 (stereo not given) | 12µM* | u | -25% | -9% | 19%
COc1ccc(OC)c(C2c3[nH]c4ccccc4c3C[C@H]3C(=O)N(CCCOC(C)C)CC(=O)N23)c1 (stereo not given in full) | 7.4µM* | 12µM* | x | x | -1%
CCC(C)n1c(C)nc2c(c1=O)c1nc3ccccc3nc1n2CCC1=CCCCC1 (stereo not given) | 13µM* | 12µM* | x | x | 0%
O=C(NCc1cccc(Cl)c1)c1oc(=O)c2ccccc2c1-c1ccccc1 | x | x | -4% | -3% | x
SMILES | Pf growth 48h | Pf growth 96h | VACV Venus inh | Vaccinia mCherry | AMA1-RON2 inh
O=C1NC(Cc2c[nH]c3ccccc23)C(=O)N1Cc1ccc(CN2C(=O)NC(Cc3c[nH]c4ccccc34)C2=O)cc1 (stereo not given) | 5.2µM* | -19% | x | x | 2%
COc1ccccc1N(CC(O)Cn1c2ccccc2c2ccccc21)S(=O)(=O)c1ccccc1 (stereo not given) | 12µM* | 10µM* | -5% | -16% | -15%
COc1cccc(-c2noc(N)c2C#N)c1 | 7.4µM* | -3% | x | x | 9%
CN1CC2=Cc3ccccc3OC23Oc2ccccc2C=C3C1 | 9.3µM* | 12µM* | -28% | x | -8%
Cc1c(Cl)c([N+](=O)[O-])nn1CCCC(=O)NCCc1ccccc1 | 41% | 7.4µM* | x | x | 0%
CC(=O)Nc1cccc(NC(=O)c2ccc3[nH]c(C)c(C)c3c2)c1 | 61% | 63% | -10% | -18% | 9%
COC(=O)C1=C(c2ccc(C(C)=O)cc2)C[C@@H]2CC[C@H]1N2C(=O)N1CCC(C)CC1 | 13µM* | -9% | -29% | -8% | 15%
C=CCN1CCc2cc(O)c(O)cc2C(c2ccccc2)C1 (stereo not given) | 12µM* | u | -16% | -20% | -7%
Cc1sc2ncnc(SC(C)C(=O)N3c4ccccc4Sc4ccccc43)c2c1C (stereo not given) | 1.7µM* | 7.4µM* | -8% | -25% | -16%
Cn1c(=O)c2sccc2n2c(CCCC(=O)NCCc3ccccc3)nnc12 | u | u | x | x | 1%
CCOc1cc(-c2sc(Nc3ccccc3)n[n+]2-c2ccc(F)cc2)ccc1OC | 35% | u | -16% | -2% | -9%
COc1ccccc1CN(Cc1ccco1)c1cnc(S(C)(=O)=O)nc1C(=O)Nc1ccccc1Cl | x | x | -11% | -16% | x
COc1ccc(CNCC(O)(c2ccc(F)cc2)c2ccc(F)cc2)cc1OC | 4.1µM* | 2.9µM* | x | x | 9%
COC(=O)C1=C(C)N(Cc2ccccc2)C(=NCCc2c[nH]c3ccccc23)N[C@H]1c1ccccc1 | u | 8.3µM* | -19% | -21% | -19%
CCC(C)Sc1oc(-c2ccco2)nc1S(=O)(=O)c1ccc(Cl)cc1 (stereo not given) | x | x | -14% | -11% | x
CC12CN(C(=O)c3ccc([N+](=O)[O-])cc3)CC(C)(CN(C(=O)c3ccc([N+](=O)[O-])cc3)C1)C2=O | -15% | 7% | x | x | -11%
O=C(C[N+]12CCC(CC1)C(C(O)(c1ccccc1)c1ccccc1)C2)c1ccc(Br)cc1 (stereo not given) | u | 8.3µM* | x | x | -2%
CCN(Cc1ccncc1)Cc1c(O)ccc2cc(Br)ccc12 | 5.9µM* | 6.6µM* | -3% | -10% | 16%
NNC(=O)CNC(c1ccccc1)c1cc(Br)ccc1NC(=O)c1ccc(Br)cc1 (stereo not given) | 8.3µM* | -9% | -11% | -6% | 7%
COCCN=C1Sc2nc3cc(C)c(C)cc3cc2CN1Cc1cccs1 | 10µM* | u | 0% | i | -5%
O=C(Nc1ccccn1)C1COc2ccccc2O1 (stereo not given) | 51% | 5.9µM* | -8% | -5% | 12%
CCN(CC)CCNC(=O)c1ccc(-c2nc(CS(=O)(=O)c3ccc(C)cc3)c(C)o2)cc1 | x | x | -3% | -4% | x
COc1ccccc1CNc1ccc(-c2nc(-c3cccnc3)no2)cc1[N+](=O)[O-] | x | x | -16% | -8% | x
CCN1CCN(CCCNC(=O)CN2C(=O)c3cccnc3Oc3ccc(Cl)cc32)CC1 | 2% | u | -16% | i | 10%
COc1cccc(C(=O)NCC2Cc3cccc(-c4cccnc4)c3O2)c1 (stereo not given) | x | x | -13% | -10% | x
COc1ccc(-n2nc(C(=O)NCC(=O)NC3CCCC(C)C3C)c3ccccc3c2=O)cc1 (stereo not given) | u | -3% | -8% | -12% | 7%
Cc1ccccc1NC(=O)CN1CCC(n2nnc3ccccc32)CC1 | u | -2% | -15% | -17% | -1%
CC(=O)c1ccc(N(CC(=O)NCCc2ccccc2)C(=O)c2csnn2)cc1 | u | 9.3µM* | -8% | i | 0%
